Data on 55 compounds can be found in PubChem BioAssay AID588453 (National Center for Advancing Translational Sciences (NCATS), 2011).

Structures are written as SMILES. Screen size: about 390,000 compounds; about 4,000 (1%) were called active. Another 4% or so got no clear call; they are omitted. This is one part of a sample in which actives are shown more often than they occur. A number with no mark means an inactive call. The call rests on the fitted dose curve; in most records, active means well fitted inhibition curve with a large enough effect; inconclusive means small, poorly fitted or top-dose-only effect; inactive means no such curve, though single readings can be large or run the other way.
On the % scale 0 is the no-effect control and ±100 the full control effect; potency means the concentration at half of the fitted maximal effect.

The target in this experiment is Thioredoxin reductase 1, cytoplasmic (Rattus norvegicus) (UniProt O89049). Nature of the experiment: qHTS Assay for Inhibitors of Mammalian Selenoprotein Thioredoxin Reductase 1 (TrxR1): qHTS. Further: nearly all actives have a fitted effect of over 65% in size. To be noted: recombinant rTrxR1, NADPH fluorescence consumption, selenite substrate; series mostly up to 114 µM; activity change, negative = inhibition: at the top concentration. Put shortly: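 Rat TrxR1 (90 nM in the dispensed reagent) was pre-reduced with 400 uM NADPH for 5 min at room temperature, then incubated with compound for 15 min. After 400 uM selenite was added, NADPH fluorescence (Ex 340/Em 450 nm) was followed for 8 min.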
Sequence of Thioredoxin reductase 1, cytoplasmic (Rattus norvegicus) (O89049 whole entry, looked up): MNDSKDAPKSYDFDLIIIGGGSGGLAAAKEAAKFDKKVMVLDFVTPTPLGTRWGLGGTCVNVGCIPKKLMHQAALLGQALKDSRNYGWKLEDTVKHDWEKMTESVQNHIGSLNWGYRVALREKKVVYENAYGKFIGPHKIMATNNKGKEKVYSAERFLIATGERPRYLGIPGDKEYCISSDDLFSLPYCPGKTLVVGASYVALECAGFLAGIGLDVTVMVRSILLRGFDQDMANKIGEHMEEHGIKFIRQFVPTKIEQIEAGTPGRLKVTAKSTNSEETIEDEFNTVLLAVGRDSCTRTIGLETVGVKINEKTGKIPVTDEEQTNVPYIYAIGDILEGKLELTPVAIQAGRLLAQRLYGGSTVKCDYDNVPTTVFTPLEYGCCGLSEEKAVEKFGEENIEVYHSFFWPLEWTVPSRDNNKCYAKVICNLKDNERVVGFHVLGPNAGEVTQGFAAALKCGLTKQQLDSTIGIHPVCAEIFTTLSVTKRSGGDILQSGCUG
As to `Cc1ccccc1OCC(=O)Nc1c(C(=O)Nc2ccccc2F)oc2ccccc12`, the “activity change, negative = inhibition” value is 17.9%. For `Cc1cccc2sc(N(CCCN(C)C)C(=O)CCS(=O)(=O)c3ccccc3)nc12`, the Potency is 15.8 µM (active).

Take `Cc1cccc(CNC(=O)c2cnc3sc(N4CCCCC4)nn3c2=O)c1`: the Potency result is “inactive”. On to `O=C(CSc1nc2ccccc2nc1Cc1ccccc1)N1CCCCC1`, for which the “activity change, negative = inhibition” value is 2.16% [at 57.1 µM]. Turning to `Cc1cccc(CN2Cc3cccc4c3[C@H](C=CC4)CC2=S)c1`, the “activity change, negative = inhibition” value was -7.23%. Take `Cc1ccccc1CNC(=O)C1CCCN(S(=O)(=O)N(C)c2ccc(F)cc2)C1` (stereo not given): the “activity change, negative = inhibition” value is -1.25%. Regarding `CCN1CCC2(CC1)N=C(c1ccc(F)cc1)C(=S)N2C(=O)c1ccc(C)cc1`, the Potency was 15.8 µM (active). In the case of `CCc1cccc(NC(=O)c2cc(-c3ccccc3)n[nH]2)c1`, the “activity change, negative = inhibition” value is 10.9%.

`CCOc1cccc(NC(=O)CSc2ncc(-c3ccc(Cl)cc3)[nH]2)c1`: the “activity change, negative = inhibition” value was 3.45%.

In the case of `COC(=O)C1=C(C(=O)OC)[C@@H]2N(Cc3ccccc3)c3ccccc3[C@@]23C[C@@H](C(=O)OC)N(S(=O)(=O)c2ccc(C(F)(F)F)cc2)C3=N1`, the “activity change, negative = inhibition” value is -11.6%. Turning to `Cn1cnc([N+](=O)[O-])c1Sc1n[nH]c(N)n1`, the Potency was 12.6 µM (active). With `CC(C)(C)c1ccc(C(=O)C[N+]2(C)CCCc3ccccc32)cc1` (stereo not given), the “activity change, negative = inhibition” value is 7.97%.

With `CCCCNc1ccc(-c2nc(-c3ccncc3)no2)cc1[N+](=O)[O-]`, the “activity change, negative = inhibition” value is -3.02%. On the same count and under the same terms, as for `O=C(OCCN1C(=O)c2ccccc2C1=O)Oc1ccccc1`, the figure is 29.4%. The same measure, in the same setting: as for `CCC(=O)Nc1ccc2nc(SCC(=O)N3CCc4ccccc43)sc2c1`, the figure is 1.52%. Consider `COc1ccc(C(F)(F)F)cc1NC(=O)c1sc2nc(-c3cccs3)ccc2c1N`, for which the “activity change, negative = inhibition” value is 20.9%.

On to `COc1ccc(C=C(C#N)C#N)c(CSc2ccccn2)c1`, for which the Potency is 11.2 µM (active).

Turning to `COc1ccccc1CNC(=O)CS(=O)(=O)c1cccc2nsnc12`, the “activity change, negative = inhibition” value was 5.68% [at 57.1 µM]. Still for that read-out and setting: the same measure for `Cc1ccc(SCC(CC(C)C)N2CCN(CCc3ccccc3)CCC2=O)cc1` (stereo not given): -13.2%; for `COc1ccc(C)cc1NC(=O)COCc1cc(-c2cccs2)on1`: 15%; for `N#Cc1cccc(CN2CCC(=O)N(CCO)CC2)c1`: 11.3%. On the same count and under the same terms, the same measure for `Cc1cc(Nc2cc(N3CCN(C)CC3)nc(Sc3ccc(NC(=O)C4CC4)cc3)n2)n[nH]1`: -3.3% [at 57.1 µM]. Consider `NCCCC[C@@H]1NC(=O)[C@H](CCC(=O)O)NC(=O)c2cc([N+](=O)[O-])cc(I)c2NCC[C@@H](C(N)=O)NC1=O`, for which the “activity change, negative = inhibition” value is -14.4%. For `Fc1cc(Br)ccc1NC(=S)Nc1cccnc1`, the Potency was 50.1 µM (active). Consider `NNc1cccc(C=Cc2ccccc2)cc1=O`, for which the Potency was 17.8 µM (active). Regarding `Cc1ccc(OCCn2c(CNc3ccccc3C)nc3ccccc32)cc1`, the “activity change, negative = inhibition” value is 14.2%.

As for `CCOc1cccc(CC(=O)N2CCc3c([nH]c4ccccc34)C2c2ccc(F)cc2)c1OCC` (stereo not given), the activity change, negative = inhibition is 38.1% [at 57.1 µM]. Same read-out and setting: the same measure for `Cn1c(=O)c2cn(-c3cccc4ccccc34)cc2n(C)c1=O`: -9.19%; for `Cc1cc(C)nc(NC(=O)Nc2ccccc2C(F)(F)F)n1`: 6.03% [at 57.1 µM]; for `O=C(NCc1ccco1)c1ccc(NS(=O)(=O)c2cccc([N+](=O)[O-])c2)cc1`: -1.92%.

For `COc1ccc(NC(=O)C(c2ccccc2)N2Cc3ccccc3C2=O)cc1` (stereo not given), the “activity change, negative = inhibition” value was 31.3% [at 57.1 µM]. Same read-out and setting: the same measure for `C/C=C(\C)C(=O)N1CC2(CC(c3cccc(NC(=O)CCCCC)c3)=NO2)C[C@@H]1C(N)=O` (stereo not given in full): -4.01% [at 57.1 µM]; for `CCOc1ccc(C2C(=O)N(C3CCCCC3)CC(=O)N2CCC2=CCCCC2)cc1OC` (stereo not given): -0.311% [at 57.1 µM].

With `CN(C)c1ccc(/C=C/c2c3ccccc3nc3ccccc23)cc1`, the “activity change, negative = inhibition” value was 7.73%. Turning to `O=[N+]([O-])c1c(NCCO)cc(Sc2nc3ccccc3s2)c2nonc12`, the Potency was 1.12 µM (active). As for `C=CC1=C(C(=O)O)N2C(=O)[C@@H](NC(=O)/C(=N/OCC(=O)O)c3csc(N)n3)[C@H]2SC1`, the “activity change, negative = inhibition” value is -2.23%. On the same count and under the same terms, as for `O=C(Nc1cccnc1)c1cc2cc(Br)ccc2oc1=O`, the figure is -6.18% [at 57.1 µM]; as for `CN(C)c1ccc(/C=N\Nc2ccc([N+](=O)[O-])cc2[N+](=O)[O-])cc1Cl`, 26.5% [at 0.0914 µM]. `CC1CCN(S(=O)(=O)c2ccc3c(c2)N(CC(=O)NCCc2ccccc2)C(=O)CO3)CC1`: the “activity change, negative = inhibition” value was 20.4%. Regarding `COc1ccc2c(c1OC)C(=O)OC2Nc1nc(-c2ccccc2)cs1` (stereo not given), the Potency is 4.47 µM (active). With `O=C(CSc1nnc(-c2cccnc2)n1CCc1ccccc1)NCc1ccccc1`, the “activity change, negative = inhibition” value was 7.54%. With `CCn1cc(C(=O)NCc2ccccc2)c(=O)c2cc(S(=O)(=O)N3CCCCC3)ccc21`, the “activity change, negative = inhibition” value is 24.3%.

As to `COc1ccc(NC(=O)CSc2nc3ccccc3[nH]2)cc1`, the “activity change, negative = inhibition” value was 27.2%. For `CC(C)(C)OC(=O)N1CCC(c2c(C(=O)Nc3ccc4c(c3)OCO4)cnn2-c2ccccc2)CC1`, the “activity change, negative = inhibition” value was 8.02% [at 57.1 µM]. Turning to `CN(CC(=O)Nc1ccccc1C(F)(F)F)C(=O)Cc1ccccc1F`, the “activity change, negative = inhibition” value was 12.8%. `Cc1cc(C)cc(NC(=O)CSc2nc3nccnc3c(=O)n2CCc2c[nH]c3ccccc23)c1`: the “activity change, negative = inhibition” value was 7.71%. Still for that read-out and setting: as for `COc1ccccc1CNC(=O)C(Cc1ccccc1)NS(=O)(=O)c1ccc2c(c1)oc(=O)n2C` (stereo not given), the figure is 15.7%. For `Cc1ccc(C(=O)Nc2ccc3[nH]c(=O)c(=O)[nH]c3c2)cc1`, the “activity change, negative = inhibition” value was 1.15%.

`CO[C@H]1O[C@@H]2O[C@@]3(C)CC[C@@H]4[C@@H](C)CC[C@@H]([C@H]1C)[C@@]24OO3`: the “activity change, negative = inhibition” value is -2.35%. Same read-out and setting: the same measure for `COc1ccc(-c2nc(S(=O)(=O)c3ccccc3)c(N3CCCCC3)o2)cc1`: -3.21%. Same read-out and setting: as for `Cc1ccc(C)c(NC(=O)C2Cc3ccccc3CN2C(=O)OCc2ccccc2)c1` (stereo not given), the figure is 0.243%. `Cc1c(NC(=O)Cc2ccccc2)cccc1-c1nc2cccnc2s1`: the “activity change, negative = inhibition” value is 22.3%. The same measure, in the same setting: the same measure for `Cc1cc2nn(-c3ccc(Cl)cc3)nc2cc1NC(=O)C(C)C`: 13.3%. On to `COc1ccc(Br)cc1C1C2C=CCC(C)C2C(=O)N1Cc1ccccc1` (stereo not given), for which the Potency is 22.4 µM (active). Turning to `Cc1ccc(NC(=O)Cn2nnc3sc4c(c3c2=O)CCC(C)C4)cc1` (stereo not given), the “activity change, negative = inhibition” value is 6.32% [at 57.1 µM].
